# High-throughput results as filed in PubChem BioAssay.
# ADAM17 inh – ADAM17 inhibition, QFRET primary screen | P78536 | recombinant ADAM17, EDANS/DABCYL FRET peptide cleavage | inhibition, % at 6.95 µM | hit rate 0.83% among 370,000;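 active = inhibition above the mean of compounds lying between control limits plus 3 SD, set per campaign, cut at about 8.5% in these data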;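 also: 0% = DMSO-only wells as the low control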
# GC-A act – GC-A (human) enzyme activation. P16066. HEK293 GC-A cells, cGMP TR-FRET, EC30 ANP; 0% at EC30 ANP, 100% saturating ANP. activation, % at 10 µM. hit rate 0.14% among 370,000; in the data active = activation above about 40%
# NPR2 activator – GC-B (human) receptor activation | P20594 | HEK293-GC-B cells, CNP EC30, cGMP TR-FRET; 0% at EC30 CNP, 100% saturating CNP | activation, % at 10 µM | hit rate 0.11% among 370,000;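 active = activation at 10 µM reaching about 35% in either raw or pattern-adjusted values, limit read from the data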
# proKLK7 act – proKLK7 (human) activation, primary screen | purified proKLK7, EDANS-DABCYL substrate fluorescence; 100% is mature enzyme control, 0% vehicle | activation, % at 7 µM | hit rate 0.9% among 370,000;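 active = activation above the mean of all tested compounds plus 3 SD, computed per campaign excluding outliers beyond control limits, cut at about 13% in these data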
# Target sequence (P49862 whole entry, looked up): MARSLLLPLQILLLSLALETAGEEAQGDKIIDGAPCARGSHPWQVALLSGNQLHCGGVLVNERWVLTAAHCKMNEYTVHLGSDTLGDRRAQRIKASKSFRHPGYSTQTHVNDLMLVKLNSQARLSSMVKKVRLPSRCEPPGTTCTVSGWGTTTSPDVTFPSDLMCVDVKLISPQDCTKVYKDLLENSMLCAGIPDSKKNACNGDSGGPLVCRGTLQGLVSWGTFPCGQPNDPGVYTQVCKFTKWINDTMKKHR
# ADAM10 inh – ADAM10 inhibition, QFRET primary screen | O14672 | recombinant ADAM10, EDANS/DABCYL FRET peptide cleavage, 3 h | inhibition, % at 7 µM | hit rate 0.62% among 370,000 | AID 720582;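 active = inhibition above a per-campaign cutoff equal to the mean of compounds falling between control-based bounds plus 3 SD, cut at about 20% in these data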;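 also: 0% = DMSO wells while the 100% control is not disclosed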
# * = called active by the depositor; i = inactive. The list is not random: actives were taken first. Their share in the collection is about 2.2%.
SMILES,ADAM17 inh,GC-A act,NPR2 activator,proKLK7 act,ADAM10 inh
CC(C)(C)C(=O)COC(=O)CNC(=O)c1ccc(Oc2ccccc2)cc1,-5,42*,-1,0,-3
CCOC(=O)C(=NC1CCS(=O)(=O)C1)NNc1ccc(Br)cc1 (configuration not stated),3,4,-6,0,-6
CCCS(=O)(=O)c1c(S(=O)(=O)CCC)c2ccc(C(N)=O)cn2c1C(=O)c1ccccc1,2,35,42*,0,1
COC(=O)[C@H]1C[C@@]2(N3CCCCC3)c3ccccc3N(S(=O)(=O)c3ccccc3)[C@H]2N1,2,-7,-6,0,7
Cc1nn(C)cc1CN(C)C(=O)c1cc2nc(-c3ccco3)cc(C(F)(F)F)n2n1,-63,6,2,16*,-214
O=C(O)CCc1ccc(-c2ccc(Cl)cc2)o1,-5,45*,-2,-1,-3
CC(=O)Oc1ccc([C@@H]2COc3c(ccc4c3C=CC(C)(C)O4)C2)c(OC(C)=O)c1,-1,2,-7,0,6
COc1ccc(-c2cc(C(F)(F)F)nc(SCC(=O)NCc3cnn(C)c3C)n2)cc1OC,-25,15,3,4,-72
CCNC(=O)NC(=O)COC(=O)c1ccccc1SCC(=O)NC(=O)NCC,-244,-6,0,39*,i
COc1ccccc1-c1cc(C(F)(F)F)nc(S(=O)(=O)CCCC(=O)NC(C)C)n1,-2,73*,16,1,-9
O=C(CNC(=O)c1cccc(F)c1)N/N=C/c1cc(Br)ccc1OCc1ccccc1,4,-8,0,0,8
COc1ccccc1-c1cc(C(F)(F)F)nc(S(=O)(=O)CCCC(=O)Nc2cccnc2Cl)n1,-14,73*,5,-3,-65
COC(=O)c1ccc(CSc2ncnc3c2sc2nc(N4CCOCC4)c4c(c23)CCCC4)o1,-15,50*,62*,1,-51
Cc1ccc(-n2c(SCC(=O)N/N=C/c3c(C)nn(-c4ccccc4)c3C)nc3ccccc3c2=O)cc1,4,-3,2,0,15
Cc1ccc(Cn2cc(CN(C(C)(C)C)S(=O)(=O)c3ccc(F)cc3Br)nn2)cc1,-3,2,10,1,-5
CCN(CC)c1ccc2cc(-c3nc4ccccc4n3C)c(=O)oc2c1,-150,12,6,-2,-444
Cc1cccc(C)c1NC(=O)CSc1nc(-c2ccco2)cc(C(F)(F)F)n1,-5,57*,0,-1,-11
O=C1[C@@H](C2CCCCC2)[C@@H]2c3ccccc3C=NN2[C@@H]2c3ccccc3C=NN12,-2,-9,-2,0,-5
Nc1nc2c(ncn2[C@@H]2O[C@H](C(=O)N[C@H](Cc3ccccc3)C(=O)NCc3ccc4c(c3)OCO4)[C@@H](O)[C@H]2O)c(=O)[nH]1,-3,31,37*,0,-12
NC(=O)C1CCN(C(=S)c2ccc(-c3ccc(Br)cc3)o2)CC1,-1,45*,47*,0,-3
Cc1cccc(OCCC(=O)Nc2ccc(C)c(S(=O)(=O)N3CCOCC3)c2)c1,0,-2,-5,0,4
CC(O)(c1ccccc1)c1nc(/C=C/c2ccccc2)cs1 (configuration not stated),4,5,-1,0,15
CCCS(=O)(=O)c1c(S(=O)(=O)CCC)c2c(C(N)=O)cccn2c1C(=O)c1ccc(F)cc1,-5,-1,1,0,-7
NC(=O)C1(Nc2ccc(-c3ccc(Br)cc3)cc2)CCCC1,0,52*,-4,1,-5
Cc1cc(NC(=O)CSc2nc3c([nH]c4ccccc43)c(=O)n2-c2ccccc2F)no1,1,73*,-2,-2,-4
SMILES,ADAM17 inh,GC-A act,NPR2 activator,proKLK7 act,ADAM10 inh
O=C(CCN1CCC2CCC(C2)C1)c1ccccc1 (configuration not stated),-1,53*,-6,0,-4
CCC(NC(=O)Cc1cccs1)c1ccccc1 (configuration not stated),1,1,68*,0,-1
O=C(Nc1ccc([N+](=O)[O-])cc1)C1CC1(c1ccccc1)c1ccccc1 (configuration not stated),3,0,-5,0,3
Cc1cccc(Nc2nc(N)c([N+](=O)[O-])c(N3CCN(C)CC3)n2)c1,-2,5,2,0,-7
COc1ccc(-c2cccc3[nH]c4c(c23)CCN2C(=O)[C@H]3[C@H](C)ON(C)[C@H]3C[C@@H]42)cc1,-166,2,6,-36,i
O=C(NC1CCCCN(Cc2cccc(Cl)c2)C1=O)c1ccc(-c2ccccc2)cc1 (configuration not stated),0,0,-3,1,0
CC1(C)Cc2c(C#N)c(NCCc3ccccc3)nc(-c3ccco3)c2CO1,-96,35,48*,4,-294
CCn1c(Cc2cccs2)nnc1SCC(=O)Nc1ccccc1-c1ccccc1,1,-6,-7,1,3
C=CC[C@H](CC(=O)N(CCO)Cc1ccccc1)C(=O)NC[C@@H](OC(=O)[C@@H](CC=C)Cc1ccc(F)cc1)c1ccccc1,3,-8,-13,0,11
N#CCCN1CCN(C(=S)c2ccc(-c3ccc(Cl)c(Cl)c3)o2)CC1,0,29,61*,1,-6
NC(c1csc(Nc2nccc(C(F)(F)F)n2)n1)C1CCCCC1 (configuration not stated),-5,-1,50*,2,-10
c1ccc(CSC2=NCCCN2)cc1,-2,0,-4,0,-8
Cc1cc(S(=O)(=O)c2ccc([N+](=O)[O-])cn2)ccc1Br,4,20,37*,0,4
COc1ccccc1-c1cc(C(F)(F)F)nc(S(C)(=O)=O)n1,-10,77*,5,6,-50
COc1ccc(-c2csc(NC(C)c3nc4cc(C(=O)NCCCO)ccc4n3Cc3ccc(C)cc3)n2)cc1 (configuration not stated),0,35,47*,0,2
COC(=O)C1CN(C2CCCC2)CCS(=O)(=O)N1Cc1cn(Cc2ccc(Cl)cc2)nn1 (configuration not stated),-3,1,6,1,4
CCOC(=O)C1=C(C)NC2=C(C(=O)CC(C)(C)C2)C1c1ccc(N(C)C)cc1 (configuration not stated),-8,-23,-11,2,-20
O=C(CSC1=NNC(c2ccccn2)S1)Nc1cccc(Cl)c1 (configuration not stated),5,0,6,-1,22*
Cc1ccccc1-n1nc2c(c1NC(=O)c1cc3ccccc3oc1=O)CS(=O)(=O)C2,0,31,38*,1,1
O=C(NC1C2CC3CC(C2)CC1C3)C1CCCCC1 (configuration not stated),8.6*,5,8,-1,4
COCCn1c(=N)c(C(=O)NCCc2ccccc2)cc2c(=O)n3cccc(C)c3nc21,i,13,2,0,i
CCOC(=O)c1c(-c2ccc(C)o2)csc1NC(=S)NC(=O)c1cccs1,-1,29,37*,0,2
Nc1nnc(COc2ccc(Br)cc2Br)s1,0,58*,0,0,3
